Test systems include IRAK1; IRAK3; IRAK4; ITK.
Settings in all cases: concentration: 1 μM, replicates: in singlicate; n = 1
Experiment [1] deals with JAK1(JH1domain-catalytic).
Experiment [2] deals with JAK1(JH2domain-pseudokinase).
Experiment [3] deals with JAK2(JH1domain-catalytic).
Experiment [4] concerns JAK3(JH1domain-catalytic).
For the next experiment, the system named is T1, JNK1.
T1 construct: gene MAPK8

The next experiment concerns T2, JNK2.
T2 construct: gene MAPK9

Consider five compounds from publication PMC5540273 (PLoS ONE, 2017).
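Further: KINOMEscan kinase panel screen.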

On to `COc1ccc2cc(-c3nc(-c4ccccc4C(C)C)[nH]c3-c3ccncc3)ccc2c1` [SB-660566], for which the “%Inh” value in the experiment with IRAK1 is 23%; in the experiment with IRAK3 it was 0%; in the experiment with IRAK4, 42%; in the experiment with ITK it was 8%; in experiment [1] it was 11%; in experiment [2] it was 0%. Also, the “%Inh” value in [3] worked out at 100%; in experiment [4], 0%; in the experiment on JNK1 it was 23%; in the experiment on JNK2, 44%.
Consider `COc1ccc(Nc2nccc(N3CCC(NC(=O)C(C)c4ccc(Cl)cc4)C3)n2)cc1` (centres unmarked) [GSK1379735], for which the “%Inh” value with IRAK1 came to 1%; in the experiment on IRAK3, 10%; with IRAK4, 3%; with ITK, 14%; in [1] it was 10%; in [2], 0%. The “%Inh” value amounted to 24% in [3], 0% in [4], 12% in the experiment on JNK1 and 0% in the experiment with JNK2.
As for `FC(F)(F)c1ccccc1-c1cc(-c2c[nH]nc2-c2ccccn2)ccn1` [GW679396], the “%Inh” value is 0% in the experiment on IRAK1; 0% in the experiment on IRAK3; 0% in the experiment on IRAK4; 8% with ITK; 5% in experiment [1]; 0% in [2]. Also, the “%Inh” value worked out at 0% in [3], 0% in experiment [4], 30% with JNK1 and 32% with JNK2.
`CNc1cc(-c2ccc3c(N)n[nH]c3c2)nc(N)n1` [GSK2224810]: the “%Inh” value with IRAK1 was 0%; in the experiment on IRAK3, 0%; with IRAK4, 0%; in the experiment with ITK it was 3%; in experiment [1] it was 12%; in [2] it was 35%. Further, the “%Inh” value came to 4% in [3], 0% in experiment [4], 0% in the experiment on JNK1 and 6% with JNK2.
Turning to `O=C1NC(=O)C(c2ccc(Cl)cc2)=C1Nc1ccc(O)cc1` [SB-340867], the “%Inh” value (with IRAK1; in the experiment with IRAK3; in the experiment with IRAK4; with ITK; in experiment [1]; in experiment [2]) was 0% in each case. In addition, the “%Inh” value in [3] is on record as 14%; in experiment [4], 0%; in the experiment on JNK1, 3%; in the experiment on JNK2 it was 0%.
